Assay results reported in the supplement of paper PMC12669032.
Unmarked numbers belong to inactive results.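 The calls were made as follows: active = AUC reduced over 20% with Padj below 0.05 in at least 2 of 3 replicates; inactive = otherwise.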

system: Streptococcus salivarius; assay: growth AUC relative to DMSO control (median of replicates) (fraction); higher = more growth (less inhibition), active = hit call of the paper; conditions: 20 µM; 24 h
Procedure, shortened: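 Gut bacterial monocultures were grown anaerobically at 37 °C in mGAM, starting at OD600 0.05, with 20 µM compound (1% DMSO) in round-bottom 96-well plates under pierced gas-permeable seals. OD600 was read hourly for 24 h. Area under the growth curve (minimum OD set to 0) was normalised to the plate median of DMSO controls, or to row and column medians on the industrial chemical plate. The value is the median of three biological replicates grown on separate days.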

SMILES | growth AUC
CCOc1ccc(NC(=O)OC(C)C)cc1OCC | 0.975
Cc1cc(CC(C)CC(C)(C)C)n(O)c(=O)c1.NCCO (centres undefined) | 1.02
CC(=O)Nc1cc(NS(=O)(=O)C(F)(F)F)c(C)cc1C | 1
O=C(O)CCCc1c[nH]c2ccccc12 | 1
CC(=O)CC(c1ccccc1)c1c(O)c2ccccc2oc1=O (centres undefined) | 1
CCc1cccc(C)c1N(C(=O)CS(=O)(=O)[O-])C(C)COC.[Na+] (centres undefined) | 0.878
CCOC(=O)CSc1nc(C(C)(C)C)nn1C(=O)N(C)C | 0.957
CO/N=C(/C(=O)O)c1ccccc1CO/N=C(\C)c1cccc(C(F)(F)F)c1 | 0.915
Clc1ccc(Sc2cc(Cl)c(Cl)cc2Cl)cc1 | 0.933
CS(=O)(=O)c1ccc(C(=O)O)c(N)c1 | 1.03
CC(C)(c1cc(Br)c(O)c(Br)c1)c1cc(Br)c(O)c(Br)c1 | 0.144 (active)
N#Cc1ccc(CC(=NNC(=O)Nc2ccc(OC(F)(F)F)cc2)c2cccc(C(F)(F)F)c2)cc1 (mixture of isomers) | 1.02
Clc1ccc(CSc2ccc(Cl)cc2)cc1 | 1.01
COC(=O)CSc1cc(N=c2sc(=O)n3n2CCCC3)c(F)cc1Cl | 0.946
COc1ccc(Oc2ccc(NC(=O)N(C)C)cc2)cc1 | 0.988
Nc1cccc(O)c1 | 1.02
COC(=O)c1ccc(I)cc1S(=O)(=O)[N-]C(=O)Nc1nc(C)nc(OC)n1.[Na+] | 0.948
COC1CCC2(CC1)NC(=O)C(O)(c1cc(C)ccc1C)C2=O (centres undefined) | 1.01
CC(C)OC(=O)c1cc(C(=O)OC(C)C)cc([N+](=O)[O-])c1 | 0.992
CCNc1nc(NC(C)(C)C)nc(OC)n1 | 1

SMILES | growth AUC
C=O | 1
COC(=O)c1cccc(C)c1S(=O)(=O)NC(=O)Nc1nc(OCC(F)(F)F)nc(N(C)C)n1 | 0.984
CCOC(=O)c1ccc(O)cc1 | 1.01
c1ccc2c(c1)ccc1ccccc12 | 0.997
Clc1ccc(C(c2ccccc2Cl)C(Cl)Cl)cc1 (centres undefined) | 0.966
Cc1c(Br)c2ccc(F)cc2n1S(=O)(=O)c1ncn(S(=O)(=O)N(C)C)n1 | 1.06
c1ccc(CNc2ncnc3nc[nH]c23)cc1 | 1.04
NC(=O)c1c(Cl)cccc1Cl | 0.991
COC(=O)c1c(Cl)ccc(Cl)c1OC | 1.04
CCCCCCCC/C=C\CCCCCCCCCCCCC | 1.03
c1ccc2[nH]c(-c3cscn3)nc2c1 | 0.937
Nc1ccc(S(=O)(=O)Nc2cnc3ccccc3n2)cc1 | 1.03
C=CCO/N=C(\CCC)C1=C([O-])CC(C)(C)C(C(=O)OC)C1=O.[Na+] (centres undefined) | 1.02
O=S(=O)(Oc1ccc(Cl)cc1)c1ccccc1 | 0.955
COc1cccc(N(C)C(=S)Oc2cccc(C(C)(C)C)c2)n1 | 0.967
Cc1cc(C)cc(OCC(C)Nc2nc(N)nc(C(C)(C)F)n2)c1 (centres undefined) | 0.967
CCc1cccc(CC)c1N(COC)C(=O)C(=O)O | 1.02
O=C(O)COc1ccc(Cl)c2cccnc12 | 1.05
COC1CCC2(CC1)NC(=O)C(c1cc(C)ccc1C)=C2O (centres undefined) | 1.03
